Screening results from PubChem.
CHO-K1 Ca PAM – nonselective activator or artifact in parental CHO-K1 calcium assay | actives 0.02% (n = 360,000) | activation, % at 3 µM | ATP EC20, Fluo-8 calcium fluorescence; 0% at ATP EC20, 100% at ATP max | AID 602247;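 active = activation above the run cutoff, the mean activation of all test compounds plus 3 SD, cut at about 40% in these data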;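 also: peak over basal fluorescence ratio in a 140 s read after ATP addition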
CHO-K1 Ca antag – nonselective inhibitor or artifact in parental CHO-K1 cells | ATP-induced calcium, Fluo-8 fluorescence | inhibition, % at 3 µM | actives 0.6% (n = 360,000) | AID 602250;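 active = inhibition above a per-plate cutoff, the plate's mean sample inhibition plus 3 SD, cut at about 24% in these data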;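 also: 0% = DMSO plus EC80 ATP and 100% = DMSO alone without ATP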
CHRM1 agonist – activates human CHRM1 receptor; activation, % at 3 µM; actives 0.33% (n = 360,000); CHO-K1 hM1, Fluo-8 calcium fluorescence, agonist mode; 0% DMSO, 100% acetylcholine EC100;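 active = activation above the run's mean compound activation plus 3 SD, cut at about 16% in these data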;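 also: peak over basal fluorescence ratio within a 140 s kinetic read after compound addition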
Target sequence (P11229 whole entry, looked up): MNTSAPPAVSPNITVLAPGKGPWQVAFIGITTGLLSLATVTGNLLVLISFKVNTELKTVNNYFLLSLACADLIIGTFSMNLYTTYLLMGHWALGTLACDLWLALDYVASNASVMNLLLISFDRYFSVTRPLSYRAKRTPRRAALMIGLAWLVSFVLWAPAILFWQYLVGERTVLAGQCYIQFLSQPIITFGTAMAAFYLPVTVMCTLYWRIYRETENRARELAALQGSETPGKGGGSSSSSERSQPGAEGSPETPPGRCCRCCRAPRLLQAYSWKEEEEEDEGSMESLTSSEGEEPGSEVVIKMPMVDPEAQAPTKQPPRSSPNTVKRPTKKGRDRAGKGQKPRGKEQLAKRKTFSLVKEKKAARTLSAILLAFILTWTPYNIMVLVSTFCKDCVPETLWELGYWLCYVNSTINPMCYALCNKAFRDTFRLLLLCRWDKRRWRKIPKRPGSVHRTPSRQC
M1 ag parental – M1 agonist counterscreen hit in parental CHO-K1 cells; Fluo-8 calcium fluorescence; scaled to maximal ATP response, vehicle zero; actives 0.48% (n = 360,000); activation, % at 3 µM; in the data active = activation above about 15%;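 also: untransfected CHO-K1 host cells lacking M1 receptor as counterscreen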
CHRM1 PAM – human CHRM1 positive allosteric modulation | P11229 | CHO-K1 hM1, Fluo-8 calcium fluorescence, ACh EC20; 0% = ACh EC20, 100% = maximal ACh | activation, % at 3 µM | actives 0.088% (n = 360,000); in the data active = activation above about 19%, passing the limit was not always enough
CHRM1 antagonist – blocks human M1 muscarinic receptor. P11229. CHO-K1 hM1, Fluo-8 calcium fluorescence, ACh EC80 antagonist. inhibition, % at 3 µM. actives 1.3% (n = 360,000). AID 588852;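 active = percent inhibition above its own plate's cutoff, namely the mean of that plate's compound wells plus 3 SD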;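 also: peak over basal fluorescence ratio during 140 s after agonist addition; 0% = ACh EC80 plus DMSO and 100% = DMSO alone without agonist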
* hit, by the source's call; x = no result shown. A selection: hits, their analogues and other compounds. The true share with any hit is near 2.3%.

SMILES | CHO-K1 Ca PAM | CHO-K1 Ca antag | CHRM1 agonist | M1 ag parental | CHRM1 PAM | CHRM1 antagonist
O=C(Nc1cccnc1)c1ccc(Oc2ccccc2)cc1 | 7 | -8 | -3 | 1 | 2 | -7
CN1C[C@@H]2C(c3ccccc3)C3(c4cccnc4)CC2(C3)[C@H]1c1ccccc1 (stereo partly specified) | 13 | -2 | -11 | 0 | -34 | 97*
O=C(NC1CC1)c1cccc2c1C(=O)c1ccc(N3CCC(Cc4ccccc4)CC3)cc1S2(=O)=O | 2 | 2 | 21* | 7 | -11 | 26
Cc1cc(Nc2ccccc2)nn1C(=O)c1ccc(Br)cc1 | -8 | 25* | -4 | 0 | -1 | 5
CC(=O)Nc1cccc(/C(C)=N/NC(=O)c2cccc(S(=O)(=O)N3CCCC3)c2)c1 | -11 | 14 | -7 | 0 | -5 | -1
CC(C)(C)NS(=O)(=O)c1cc(C(=O)Nc2sccc2C#N)ccc1Cl | 3 | 2 | 0 | 23* | -5 | 12
Cc1ccc(C)c(NC(=O)C2CCCN2/C=C/C(=O)C(F)(F)F)c1 (stereo unspecified) | -6 | 26* | -3 | 0 | 0 | 4
COCCNC(=O)C1(C)CCCN(Cc2csc(-c3ccc(Cl)cc3)n2)C1 (stereo unspecified) | 29 | -14 | -8 | 3 | -4 | -1
CCCC[n+]1ccn(-c2nc3ccccc3nc2[N-]S(=O)(=O)c2ccccc2)c1 | 21 | -8 | 19* | 0 | -7 | -7
c1cc2c(cc1C1CCCN1)OCCCO2 (stereo unspecified) | 13 | -4 | -3 | 0 | -11 | 28*
CC(=O)CC(=O)Nc1ccn(-c2ccccc2)n1 | -9 | 27* | 3 | 0 | -4 | 16
CNc1ccc2c3c(cccc13)C(=O)N(C)C2=O | -13 | 30* | 313* | 98* | -35 | 73*
CN(C(=O)COC(=O)c1n[nH]c2ccccc12)C1CCS(=O)(=O)C1 (stereo unspecified) | 10 | -12 | -5 | 0 | 1 | -8
COc1ccc(NC(=O)COc2cccc3c2OC(C)(C)C3)cc1OC | -23 | 17 | 2 | 12 | -19 | 31*
COC(=O)c1ccc(C(=O)N2CCCCCC2(C)C(=O)NC(C)C)cc1 (stereo unspecified) | 9 | -2 | 0 | 1 | 8 | -13
COc1cc(-c2coc3c(C(=O)NCc4ccc(C(F)(F)F)cc4)cccc23)ccc1O | -1 | -12 | -3 | 1 | 2 | -9
CC(C)CC[n+]1ccccc1/C=C/c1ccc(N(C)C)cc1 | -5 | 12 | 9 | 6 | -13 | 29*
Cc1ccc(S(=O)(=O)c2nnn3c2nc(NC2CCN(Cc4ccccc4)CC2)c2ccccc23)cc1C | -1 | 8 | -6 | 0 | -23 | 75*
C[C@H](NC(=O)C1CCN(C(=O)[C@@H]2CCCN2C(=O)OC(C)(C)C)CC1)C(=O)NCc1ccc(F)cc1 | 20 | -12 | -4 | 0 | -1 | 1
CNCCCCOc1ccccc1-c1ccccc1 | 14 | -5 | -8 | 4 | -23 | 37*
Cc1cccc(CC(=O)NCCS(=O)(=O)N2CCN(c3ccccc3)CC2)c1 | -14 | 15 | 10 | 1 | 17 | -12
O=C(Cn1c(C(F)(F)F)nc2ccccc21)N/N=C/c1ccco1 | 10 | 11 | -10 | 17* | 13 | -6
N=C1/C(=C\c2coc3ccc(O)cc3c2=O)C(=O)N=C2SC=CN12 | -12 | 15 | 25* | 33* | -12 | 21
CCC1Sc2ccc(S(=O)(=O)Nc3ccc(OC)cc3)cc2NC1=O (stereo unspecified) | 13 | -4 | 15 | 18* | -1 | 8
O=C(Nc1c(F)cccc1F)c1cnc(N2CCN(c3ccccn3)CC2)c2ccccc12 | -9 | 30* | -1 | 5 | -5 | 21
SMILES | CHO-K1 Ca PAM | CHO-K1 Ca antag | CHRM1 agonist | M1 ag parental | CHRM1 PAM | CHRM1 antagonist
COC(=O)CNC(=O)COC(=O)/C=C/c1ccc2ccccc2n1 | 3 | 13 | -2 | 16* | -5 | 5
Cc1ccc(-c2nn(CC(=O)N(C)C)c(=O)c3ccccc23)cc1S(=O)(=O)N(C)C | 12 | -31 | -3 | 0 | 21* | -50
CCOC(=O)c1cnc2ccc(OCC)cc2c1N1CCN(c2ccccc2OC)CC1 | 12 | -1 | -1 | 3 | -12 | 34*
O[Si](CCCN1CCCCC1)(c1ccc(F)cc1)C1CCCCC1 (stereo unspecified) | 15 | -1 | -6 | 2 | -26 | 97*
O=C(NCC1CCN(Cc2cccc(Cl)c2)CC1)Nc1ccc(Cl)cc1 | -8 | -1 | -4 | 11 | -2 | -2
CCCCc1ccc(NC(=O)CSc2nc(=O)n(CCN(CC)CC)c3c2CCCC3)cc1 | -10 | -3 | -8 | 4 | -26 | 66*
COc1cc(/C=C2\SC(=S)N(NS(=O)(=O)c3ccc(C)cc3)C2=O)ccc1O | 9 | -5 | 13 | 24* | -3 | -4
C=CCNc1ncnc2c1ncn2[C@H]1CN(Cc2cc(OC)c(OC)c(OC)c2)C[C@@H](CO)O1 | 13 | -8 | -2 | 0 | 2 | -13
O=C(c1ccc2c(c1)OCO2)C1CCCN(Cc2ccccc2OC(F)F)C1 (stereo unspecified) | 21 | -2 | -7 | 0 | -23 | 75*
Cn1nc(C(=O)Nc2ccc3c(c2)OCO3)c2ccccc2c1=O | 5 | -10 | 2 | 0 | 27* | -28
COc1cccc(Cl)c1NC(=O)N1CCN(c2cc(C)nc3ccccc23)CC1 | 15 | -27 | -9 | 0 | 0 | -8
COc1ccc(N)c2c1C(=O)c1ccccc1C2=O | -14 | 1 | -4 | 0 | 7 | -3
CC(=O)c1ccc2c3c(cccc13)C(=O)N(c1c(C)nn(C)c1C)C2=O | 12 | -3 | 2 | 2 | 2 | -13
O=C(Nc1ccc(Oc2ccccc2)cc1)c1ccc2nc([C@@H]3O[C@H](CO)[C@H](O)[C@H](O)[C@H]3O)[nH]c2c1 | -5 | 1 | -2 | 0 | 1 | -7
CCN(CCO)Cc1csc2ccccc12 | 10 | -4 | -1 | 0 | 9 | -7
C=CCn1c2ccccc2c2nnc(SCN3C(=O)c4ccccc4C3=O)nc21 | 14 | 5 | 0 | 6 | -22 | 46*
CCCC(C)(C)C(=O)N1CCC1(C)C(=O)NS(=O)(=O)c1ccc(Br)cc1 (stereo unspecified) | 6 | 2 | -3 | 0 | 0 | -12
COc1ccc(N2CCN(C(=O)Oc3ccc([N+](=O)[O-])cc3)CC2)cc1 | 11 | 0 | x | 7 | x | x
O=C(c1[nH]c(C(F)(F)F)nc1-c1ccccc1)N1CCN(c2cccc(C(F)(F)F)n2)CC1 | 14 | -17 | -6 | 2 | -4 | -6
COc1ccc(Cc2c(-c3ccc(C)cc3)nc3cc(C)c(Br)c(C)n23)c(C)c1 | 14 | -18 | 1 | 1 | 3 | -21
